# Experimental data taken from PubChem BioAssay.
# Calls of active or inactive are those of the source.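 How the source made its calls, unless noted: active means NADPH fluorescence slope more negative than the mean of all samples by about 3 SD, 99.7% confidence; inactive means the rest.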
# Key:
# [1] = inhibitors of TNFa-induced NFkB p65 translocation, primary screen, imaging, HUVEC, MLSMR starter and 10KST1 sets (AID 438;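 active means inhibition above 20% together with a positive visual image hit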;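 further: compound added about 3h40 before a 20 min TNFalpha stimulation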;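 on inhibition: signal is the nuclear over cytoplasmic p65 intensity ratio per well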); details: HUVEC TNFa-induced p65 nuclear translocation; cell count: measured here: nuclei count (cytotoxicity indicator), at 2.08 µM; inhibition: at 2 µM, stronger effect = higher value, 0% TNFa-plus-vehicle, 100% no-TNFa wells
# [2] = inhibitors of mutant huntingtin aggregation, primary screen, imaging, exon1htt(103Q)mCFP cells, high-content imaging (AID 483;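 active means visual image review flags a hit and inhibition of aggregation exceeds 20%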;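 further: compound exposure lasted 3 days before fixation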;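 on nuclei count: percent of the per-plate median nuclei count of sample wells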); details: exon1htt(103Q)mCFP cell line, aggregate imaging, at 2 µM; inhibition of aggregation: stronger effect = higher value; nuclei count: measured here: cell count, toxicity
# [3] = inhibitors of E-selectin induction by TNFa, primary screen, imaging, HUVEC, immunofluorescence, MLSMR starter and 10KST1 sets (AID 487;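 active means visually confirmed hit in the image check and inhibition above 20%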;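 on inhibition: signal is fraction of cell area covered by stained E-selectin grains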;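 on nuclei count: 100% = median nuclei count of all wells on the same plate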); details: HUVEC TNFalpha-induced E-selectin immunofluorescence imaging, at 2 µM; inhibition: stronger effect = higher value; nuclei count: measured here: cell number, toxicity
# [4] = molecular target: Voltage-gated potassium channel subunit beta-2 (Rattus norvegicus) (UniProt P62483); experiment: KvBeta enzyme negative modulators, primary screen, biochemical, NADPH fluorescence (AID 622;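 active means fluorescence slope higher than the sample average by over 3 SD, cut at about -0.22 in these data, passing the limit was not always enough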;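 further: slope of raw intensity against log time taken from 70 to 1610 s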); details: recombinant KvBeta, 4-cyanobenzaldehyde reduction, at 10 µM, stronger effect = higher value
# Chain of Voltage-gated potassium channel subunit beta-2 (Rattus norvegicus) (P62483 whole entry, looked up): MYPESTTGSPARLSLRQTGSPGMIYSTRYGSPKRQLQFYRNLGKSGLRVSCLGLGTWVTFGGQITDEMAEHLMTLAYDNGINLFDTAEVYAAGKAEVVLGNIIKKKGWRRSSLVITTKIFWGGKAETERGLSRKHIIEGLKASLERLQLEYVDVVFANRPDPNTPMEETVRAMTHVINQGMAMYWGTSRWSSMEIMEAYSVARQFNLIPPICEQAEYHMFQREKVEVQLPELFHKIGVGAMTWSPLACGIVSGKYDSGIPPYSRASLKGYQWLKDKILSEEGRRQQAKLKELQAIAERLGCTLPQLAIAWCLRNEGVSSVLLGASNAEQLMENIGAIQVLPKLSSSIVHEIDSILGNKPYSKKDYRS
# [5] = molecular target: Voltage-gated potassium channel subunit beta-2 (Rattus norvegicus) (UniProt P62483); experiment: KvBeta positive modulators, primary screen, biochemical, NADPH fluorescence (AID 623); details: Recombinant KvBeta, NADPH fluorescence decrease slope, 10 min; at 10 µM; stronger effect = lower value;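 further: fluorescence intensity change per second fitted from 20 to 320 s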
# [6] = molecular target: Alpha-2C adrenergic receptor (Homo sapiens) (UniProt P18825); experiment: modulators of alpha2C/GIRK thallium flux, primary screen, cell-based, HEK293 alpha2C/GIRK1/2 (AID 624;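 active means fluorescence slope after compound addition differing from the mean of all screened samples at 99.7% confidence, in either direction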;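 further: slope of fluorescence ratio to pre-addition baseline per second over 15 to 24 s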); details: thallium flux BTC fluorescence, at 10 µM, actives lie on both sides
# Chain of Alpha-2C adrenergic receptor (Homo sapiens) (P18825 whole entry, looked up): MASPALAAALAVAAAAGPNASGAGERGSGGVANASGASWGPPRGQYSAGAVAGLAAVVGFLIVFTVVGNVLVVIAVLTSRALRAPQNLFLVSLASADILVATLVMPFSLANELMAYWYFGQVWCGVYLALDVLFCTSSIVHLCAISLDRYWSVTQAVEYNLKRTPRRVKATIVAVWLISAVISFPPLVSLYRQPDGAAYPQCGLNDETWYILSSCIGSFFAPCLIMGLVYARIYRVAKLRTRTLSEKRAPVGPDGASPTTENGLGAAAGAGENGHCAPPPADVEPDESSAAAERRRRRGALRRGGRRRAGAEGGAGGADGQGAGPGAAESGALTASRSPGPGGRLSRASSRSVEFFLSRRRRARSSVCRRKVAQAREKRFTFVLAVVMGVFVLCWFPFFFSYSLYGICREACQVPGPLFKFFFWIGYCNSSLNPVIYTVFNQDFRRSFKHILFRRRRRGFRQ
# [7] = inhibitors of Sendai virus-induced IRF3 signaling, primary screen, TLR/RLR signaling modifier project, cell-based, Sendai virus stimulus, luciferase, 10K MLSCN set (AID 602276;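 active means inhibition at or above 50% at 10 µM; inactive means inhibition below 50%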;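 further: firefly luciferase from ISG56 promoter only with Renilla not read in this screen; 0% = Sendai virus plus DMSO and 100% = medium plus DMSO without virus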); details: HEK293 RL24 IRF3 luciferase reporter, at 10 µM, stronger effect = higher value
# [8] = inhibitors of poly I:C-induced TLR3 signaling, primary screen, cell-based, poly I:C stimulus, luciferase, 10K MLSCN set (AID 602277;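 active means inhibition of the reporter signal at or above 50%; inactive means inhibition below 50%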); details: HEK293-TLR3 RL24 IRF3 luciferase reporter, at 10 µM, stronger effect = higher value
Structure (SMILES),cell count [1],inhibition [1],inhibition of aggregation [2],nuclei count [2],inhibition [3],nuclei count [3],fluorescence slope [4],NADPH fluorescence slope [5],slope [6],inhibition [7],inhibition [8]
CCOc1cc(NC(=O)c2ccco2)c(OCC)cc1NC(=O)CCC(=O)NCc1cccnc1,600,4.9% (inactive),2.6% (inactive),97.7%,16% (inactive),90.3%,-0.358 (inactive),1.7e-05 (inactive),0.00315 (inactive),9.41% (inactive),23.3% (inactive)
CCCSc1nc2c(cnn2-c2ccc(C)cc2)c(=O)[nH]1,671,-5.8% (inactive),-5.9% (inactive),115%,-17.4% (inactive),113%,-0.545 (inactive),-5.2e-06 (inactive),0.0075 (inactive),-9.65% (inactive),10.6% (inactive)
O=C(OCC(=O)N1CCc2ccccc21)C1=COCCO1,341,-3.1% (inactive),8.9% (inactive),86.5%,-37% (inactive),113%,-0.633 (inactive),-7.8e-06 (inactive),0.00715 (inactive),-12.3% (inactive),-46.6% (inactive)
Cc1c(-n2c(CN3C(=O)c4ccccc4C3=O)nc3ccccc3c2=O)c(=O)n(-c2ccccc2)n1C,407,-8.4% (inactive),-10.1% (inactive),115%,77.1% (inactive),95.8%,-0.619 (inactive),1.1e-05 (inactive),0.00583 (inactive),5.03% (inactive),24.9% (inactive)
CCOC(=O)c1c(-c2ccc(C)o2)csc1NC(=O)COC(=O)c1cccs1,478,-7.8% (inactive),10% (inactive),66.4%,-41.5% (inactive),113%,-0.403 (inactive),-5.7e-05 (inactive),0.00798 (inactive),7.28% (inactive),15.5% (inactive)
O=C1c2ccccc2C(=O)N1C/C=C/CN1C(=O)c2ccccc2C1=O,480,7.4% (inactive),0.3% (inactive),107%,-12.9% (inactive),113%,-0.331 (inactive),-1.5e-05 (inactive),0.007 (inactive),23.3% (inactive),18.7% (inactive)
O=S(=O)(NCc1ccc(Cl)cc1)c1cnc[nH]1,468,5% (inactive),-5.7% (inactive),96.7%,-182% (inactive),129%,-0.538 (inactive),-2e-05 (inactive),0.00614 (inactive),-8.39% (inactive),-18.3% (inactive)
